Each structure is given as a SMILES string. Inconclusive results are not listed. Entries that show only a call come without a potency. The source made the active and inactive calls. Calls come from the whole dose curve; as a rule, active = well fitted inhibition curve with a large enough effect; inconclusive = small, poorly fitted or top-dose-only effect; inactive = flat fitted curve, though single readings scatter.

Chain of Luciferin 4-monooxygenase (Photinus pyralis) (P08659 whole entry, looked up): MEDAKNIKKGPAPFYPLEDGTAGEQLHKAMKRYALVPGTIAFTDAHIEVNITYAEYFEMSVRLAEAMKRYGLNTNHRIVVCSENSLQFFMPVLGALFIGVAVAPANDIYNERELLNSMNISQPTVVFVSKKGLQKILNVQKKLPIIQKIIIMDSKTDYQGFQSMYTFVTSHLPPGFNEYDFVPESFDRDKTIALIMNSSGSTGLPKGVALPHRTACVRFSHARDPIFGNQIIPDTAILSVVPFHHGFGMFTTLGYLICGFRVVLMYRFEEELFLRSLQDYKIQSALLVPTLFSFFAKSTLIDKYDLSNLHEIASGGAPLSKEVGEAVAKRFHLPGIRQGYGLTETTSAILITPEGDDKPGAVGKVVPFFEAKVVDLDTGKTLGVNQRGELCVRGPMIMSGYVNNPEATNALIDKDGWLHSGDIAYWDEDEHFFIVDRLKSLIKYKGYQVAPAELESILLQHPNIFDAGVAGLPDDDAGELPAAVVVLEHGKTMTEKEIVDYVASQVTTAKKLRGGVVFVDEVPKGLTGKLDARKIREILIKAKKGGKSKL

This assay has as its target Luciferin 4-monooxygenase (Photinus pyralis) (UniProt P08659). In words: Biochemical firefly luciferase enzyme assay for NPC (AID 624030). Note: nearly all actives have a fitted effect of over 70% in size. Conditions: purified P. pyralis luciferase, luminescence, 5 min; series mostly up to 58.6 µM. An excerpt: Charcot-Marie-Tooth-Association [CMTA] National Center for Advancing Translational Sciences [NCATS] Charcot-Marie-Tooth (CMT) disease was first characterized by Jean-Martin Charcot and Pierre Marie in France and, independently, by Howard Henry Tooth in England in 1886. CMT is one of the most common inherited neurological diseases, affecting approximately 1 in 2,500 Americans. […] The most prevalent type of CMT is known as CMT1A and caused by a duplication of the PMP22 gene which leads to over-expression of this protein. PMP22 is a glycosylated intrinsic membrane protein accounting for 2-5% of the myelin protein content, and its over-expression results in demyelination and subsequently axonal loss. A pair of cellular transcription-based assays was developed in the S16 rat Schwann cell lines (Hai, M., et al., 2002) stably transfected with orthogonal reporters - firefly luciferase (Fluc) and beta-lactamase (beta-Lac) - whose expression is driven by an intronic regulatory element of the PMP22 gene (Jones, E.A., et al., 2011) to recapitulate endogenous expression of PMP22. A comprehensive library of approved drugs, the NCGC Pharmaceutical Collection (Huang, R., et al., 2011), was screened in the cross-validating platform of the orthogonal reporter assays to identify drug modulators inhibitory towards PMP22 expression. A set of counter-screens was devised to address non-specific activity of the library. An ATP-dependent CellTiter-Glo assay (developed by Promega Corp) was utilized to control cell viability. In addition, biochemical Fluc enzyme assay was performed to assess direct inhibition of the Fluc enzymatic activity. References Hai, M., Muja, N., DeVries, G.H., Quarles, R.H. and Patel, P.I. Comparative analysis of Schwann cell lines as model systems for myelin gene transcription studies. J Neurosci Res, 2002. 69(4): pp 497-508 Huang, R., Southall, N., Wang, Y., Yasgar A., Shinn P., Jadhav, A. , Nguyen, D.-T. and Austin, C.P., The NCGC pharmaceutical collection: a comprehensive resource of clinically approved drugs enabling repurposing and chemical genomics. Sci Transl Med, 2011. 3(80): p. 80ps16.
Compounds were transferred to the plates in 23nl, and one microliter/well luciferase enzyme-buffer solution (10 nM P. pyralis luciferase and 50 mM Tris Acetate final concentrations) was dispensed yielding a final reaction volume of […]. Luciferase luminescence was measured by a ViewLux plate reader within 5 minutes of enzyme-buffer addition. The % activity was determined by normalizing to the average readings of PTC124 (a positive control) relative to DMSO (0% Activity). The concentration-effect curves were then classified based on curve quality (r2), response magnitude and degree of measured activity.
Regarding `C#C[C@]1(O)CC[C@H]2[C@@H]3CCC4=CC(=O)CCC4(C)[C@H]3CCC21C` (stereo not given in full), the Potency result was “inactive”.

`CC1[C@H]2Cc3ccc(O)cc3[C@]1(C)CCN2CCc1ccccc1` (stereo not given in full): the Potency result is “inactive”.

In the case of `CC1(C)CC/C(=C\c2ccc(Cl)cc2)C1(O)Cn1cncn1` (stereo not given), the Potency entry is “inactive”.

With `C[C@H]1[C@@H]2Cc3ccc(O)cc3[C@]1(C)CCN2CCc1ccccc1`, the Potency result is “inactive”.

For `COC(C(=O)C(O)C(C)O)C1Cc2cc3cc(OC4CC(OC5CC(O)C(OC)C(C)O5)C(OC(C)=O)C(C)O4)c(C)c(O)c3c(O)c2C(=O)C1OC1CC(OC2CC(OC3CC(C)(O)C(OC(C)=O)C(C)O3)C(O)C(C)O2)C(O)C(C)O1` (stereo not given), the Potency result was “inactive”.

As to `CCOC(=O)c1cncn1[C@@H](C)c1ccccc1`, the Potency entry was “inactive”.

Regarding `C=CC[N+]1(C)CCC23c4c5ccc(O)c4O[C@H]2C(=O)CC[C@@]3(O)C1C5` (stereo not given in full), the Potency result was “inactive”.

For `CN1C2CCC1C(C(=O)O)C(OC(=O)c1ccccc1)C2` (stereo not given), the Potency entry was “inactive”.

Regarding `OCC(O)[C@H]1O[C@@H]2O[C@H](C(Cl)(Cl)Cl)O[C@@H]2[C@H]1O` (stereo not given in full), the Potency entry was “inactive”.

Turning to `CC(=O)OC1CC(OC2C(O)CC(OC3C(O)CC(O[C@H]4CC[C@]5(C)C6CC[C@]7(C)[C@@H](C8=CC(=O)OC8)[C@@H](O)C[C@]7(O)[C@@H]6CC[C@@H]5C4)OC3C)OC2C)OC(C)C1OC1OC(CO)C(O)C(O)C1O` (stereo not given in full), the Potency result was “inactive”.

In the case of `CC(C)=CC1C(C(=O)OCc2coc(Cc3ccccc3)c2)C1(C)C` (stereo not given), the Potency result is “inactive”.

Turning to `CC1CC[C@@]2(NC1)OC1CC3C4CC[C@@H]5CC(O)CC[C@@]5(C)C4CC[C@]3(C)C1C2C` (stereo not given in full), the Potency result was “inactive”.

With `C=CCC1(O)CCC2C3CCC4=CC(=O)CCC4=C3C=CC21C` (stereo not given), the Potency result is “inactive”.

Consider `C#CC1(O)C=CC2C3CCC4=CC(=O)CCC4C3CCC21CC` (stereo not given), for which the Potency result is “inactive”.

On to `Clc1ccc([C@H]2CC3CCC2N3)cn1` (stereo not given in full), for which the Potency entry was “inactive”.

On to `CC(=O)O[C@H]1C[C@H](O[C@H]2[C@@H](O)CC(O[C@H]3[C@@H](O)C[C@H](O[C@H]4CC[C@@]5(C)[C@H](CC[C@@H]6[C@@H]5CC[C@]5(C)[C@@H](C7=CC(=O)OC7)CC[C@]65O)C4)O[C@@H]3C)O[C@@H]2C)O[C@H](C)[C@H]1O[C@@H]1O[C@H](CO)[C@@H](O)[C@H](O)[C@H]1O` (stereo not given in full), for which the Potency result is “inactive”.

Take `C[C@@H](N)[C@@H](O)c1ccc(O)c(O)c1`: the Potency result is “inactive”.

Take `CN[C@H](C)Cc1ccccc1`: the Potency entry is “inactive”.

Take `C=CCC1(C(C)CCC)C(=O)NC(=O)NC1=O` (stereo not given): the Potency entry was “inactive”.

Consider `CN(C)C1C(=O)C(C(N)=O)C(=O)C2(O)C(=O)C3C(=O)c4c(O)cccc4C(C)(O)C3C(O)C12` (stereo not given), for which the Potency entry is “inactive”.

With `O=[N+]([O-])OC1CO[C@H]2C(O[N+](=O)[O-])COC12` (stereo not given in full), the Potency entry is “inactive”.

For the compound `COc1ccc2c3c1OC1[C@H](O)CCC4[C@@H](C2)N(C)CC[C@]314` (stereo not given in full), the Potency entry was “inactive”.

For the compound `OC[C@@H](O)[C@H]1O[C@@H]2OC(C(Cl)(Cl)Cl)O[C@H]2[C@H]1O` (stereo not given in full), the Potency entry was “inactive”.

On to `Oc1ccc2c3c1O[C@H]1[C@@H](O)C=CC4[C@@H](C2)NCC[C@@]341` (stereo not given in full), for which the Potency result was “inactive”.

With `C#CCN1CC(=O)N(COC(=O)[C@@H]2[C@@H](C=C(C)C)C2(C)C)C1=O`, the Potency entry was “inactive”.

Consider `CN(C)[C@@H](Cc1ccccc1)c1ccccc1`, for which the Potency entry was “inactive”.

In the case of `CC[C@H](OC(C)=O)C(C[C@H](C)NC)(c1ccccc1)c1ccccc1`, the Potency result was “inactive”.

With `COc1cc(CC(C)N)c(OC)cc1C` (stereo not given), the Potency result is “inactive”.

Consider `CC(Cc1ccccc1)N(C)C` (stereo not given), for which the Potency result is “inactive”.

`COc1cc(CCN)c(OC)cc1Br`: the Potency result is “inactive”.

As to `CN(C)[C@H]1C(=O)C(C(N)=O)=C(O)[C@]2(O)C(=O)C3=C(O)c4c(O)cccc4[C@@](C)(O)[C@H]3C[C@@H]12`, the Potency result was “inactive”.

Take `CC(C)CCC(=O)OC1CCC2C3CCC4=CC(=O)CC[C@]4(C)C3CC[C@]12C` (stereo not given in full): the Potency entry was “inactive”.

As to `CN1[C@@H]2CC[C@H]1CC(OC(=O)C(CO)c1ccccc1)C2` (stereo not given in full), the Potency result was “inactive”.

For `CCON=C(CC)C1=C(O)CC(c2c(C)cc(C)cc2C)CC1=O` (stereo not given), the Potency result is “inactive”.

For `Cc1ccc2c(c1)[C@]13CCCC[C@@H]1[C@@H](C2)N(C)CC3`, the Potency result was “inactive”.

`C[C@]12CCC(=O)C=C1CC[C@H]1C2CC[C@@]2(C)[C@@H]1CC[C@]2(C)O` (stereo not given in full): the Potency result is “inactive”.

`CC(=O)Oc1ccc2c3c1OC1[C@@H](OC(C)=O)C=C[C@H]4[C@H](C2)N(C)CC[C@]314` (stereo not given in full): the Potency result is “inactive”.

`CC1OC(O[C@H]2C[C@@H](O)[C@]3(CO)[C@@H]4C(CC[C@]3(O)C2)[C@@]2(O)CC[C@H](C3=CC(=O)OC3)[C@@]2(C)C[C@H]4O)C(O)C(O)C1O` (stereo not given in full): the Potency entry was “inactive”.

In the case of `COc1ccc2c3c1OC1C(O)C=CC4[C@@H](C2)NCC[C@]314` (stereo not given in full), the Potency result was “inactive”.

For `CCCC(C)C1(CC)C(=O)NC(=S)NC1=O` (stereo not given), the Potency result is “inactive”.

(Values after PubChem BioAssay (NCATS).)
